From PubChem BioAssay (Tox21)
Results filed as inconclusive are left out. Active and inactive are the calls of the source. Unless noted, the call rests on the fitted dose curve; in most records, active means well fitted curve in the direction sought with a large enough effect in the repeat runs; inconclusive means weak or mixed curves; inactive means flat fitted curve, though single readings scatter.

Assays:
[1] = qHTS assay to test for compound auto fluorescence at 535 nm (green) in HEK293 cells (AID 720680)
[2] = qHTS assay to test for compound auto fluorescence at 460 nm (blue) in HEK293 cell free culture (AID 720681)
Procedure, shortened: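 Blue fluorescence (Ex 405/Em 460 nm, triamterene-equivalent) was read immediately after pin transfer of compound or DMSO into medium (DMEM, 10% FBS) without cells.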

[3] = qHTS assay to test for compound auto fluorescence at 535 nm (green) in HEK293 cell free culture (AID 720682)
Procedure, shortened: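 Each library compound, or DMSO control, is added by pintool to medium alone, comprising DMEM and 10% FBS. Emission at 535 nm following 485 nm excitation is quantified against fluorescein.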

[4] = qHTS assay to test for compound auto fluorescence at 590 nm (red) in HEK293 cell free culture (AID 720683)
Procedure, shortened: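 Red-channel autofluorescence of compounds in culture medium (DMEM, 10% FBS), no cells, measured at 540/590 nm. Rose Bengal sodium is the reference fluorophore for equivalence.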

[5] = qHTS assay to test for compound auto fluorescence at 460 nm (blue) in HepG2 cell free culture (AID 720685)
Procedure, shortened: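 Compound (23 nL) or DMSO pinned into cell-free MEM with 10% FBS; blue fluorescence read at 405/460 nm excitation/emission, expressed as auto-fluorescence equivalency to triamterene.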

[6] = qHTS assay to test for compound auto fluorescence at 535 nm (green) in HepG2 cell free culture (AID 720686)
[7] = qHTS assay to test for compound auto fluorescence at 460 nm (blue) in HepG2 cells (AID 720687)
Procedure, shortened: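 Blue-channel autofluorescence (Ex/Em 405/460 nm, triamterene-equivalent) was measured after 1 hr compound exposure at 37 C, 5% CO2. Cells were HepG2, plated overnight at 37 C in MEM plus 10% FBS.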

[8] = qHTS assay to test for compound auto fluorescence at 590 nm (red) in HepG2 cell free culture (AID 720684)
Procedure, shortened: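 Steps: dispense MEM/10% FBS medium, no cells; pin compound or DMSO vehicle; read red channel, Ex/Em 540/590 nm. Output given as Rose Bengal sodium equivalents.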

[9] = biological target: Glucocorticoid receptor (Homo sapiens) (UniProt P04150); assay: qHTS assay to identify small molecule agonists of the glucocorticoid receptor (GR) signaling pathway (AID 720691; active means well fitted activation curve with a large enough effect in the signal ratio in the repeat runs, not every such curve was filed as active; the % refers to the signal ratio)
Procedure, shortened: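 Reporter read-out: fluorescence intensity following 2 h room-temperature LiveBLAzer B/G FRET substrate loading. Prior step: GR-bla HeLa cells held 4 h, then treated 18 h at 37 C.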

[10] = biological target: Glucocorticoid receptor (Homo sapiens) (UniProt P04150); assay: qHTS assay to identify small molecule antagonists of the glucocorticoid receptor (GR) signaling pathway (AID 720692; active means well fitted inhibition curve with a large enough effect in the signal ratio in the repeat runs, not every such curve was filed as active; the % refers to the signal ratio)
Procedure, shortened: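 Dexamethasone (5 nM final) stimulated a stably integrated GRE-beta-lactamase reporter in HeLa cells during 18 h co-incubation with compounds; signal was quantified as fluorescence intensity of B/G FRET substrate after 2 h.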
On the % scale 0 is the no-effect control and ±100 the full control effect.

Glucocorticoid receptor (Homo sapiens), sequence (P04150 whole entry, looked up): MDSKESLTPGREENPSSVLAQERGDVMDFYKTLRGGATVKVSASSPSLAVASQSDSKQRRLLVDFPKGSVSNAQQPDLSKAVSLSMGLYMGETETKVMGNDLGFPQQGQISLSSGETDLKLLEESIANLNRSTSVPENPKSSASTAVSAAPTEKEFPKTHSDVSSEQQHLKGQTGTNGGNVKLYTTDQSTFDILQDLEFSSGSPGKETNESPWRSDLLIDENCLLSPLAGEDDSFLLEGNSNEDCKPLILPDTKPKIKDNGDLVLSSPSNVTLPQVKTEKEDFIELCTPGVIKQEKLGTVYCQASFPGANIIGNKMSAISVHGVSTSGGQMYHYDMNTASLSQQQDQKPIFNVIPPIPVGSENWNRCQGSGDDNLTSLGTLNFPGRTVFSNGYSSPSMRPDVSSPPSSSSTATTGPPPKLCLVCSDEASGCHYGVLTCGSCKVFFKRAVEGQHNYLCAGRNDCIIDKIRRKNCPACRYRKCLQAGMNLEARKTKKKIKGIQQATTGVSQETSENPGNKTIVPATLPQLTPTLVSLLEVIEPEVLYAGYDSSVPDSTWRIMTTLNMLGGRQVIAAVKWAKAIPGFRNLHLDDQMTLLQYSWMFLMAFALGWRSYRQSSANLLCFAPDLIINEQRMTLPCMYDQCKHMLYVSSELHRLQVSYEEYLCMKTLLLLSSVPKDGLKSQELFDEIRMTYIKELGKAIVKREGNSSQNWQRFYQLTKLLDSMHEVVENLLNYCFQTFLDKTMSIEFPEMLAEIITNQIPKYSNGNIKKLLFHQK

CC1=CC[C@@H]2C[C@H]1C2(C)C
inactive: fluorescence, % of fluorescein [1] -0.149% [at 18.6 µM] | fluorescence, % of fluorescent control [2] 0.0118% [at 18.6 µM] | activity change [3] -0.0302% [at 18.6 µM] | fluorescence, % of fluorescent control [4] 0.0507% [at 18.6 µM] | fluorescence, % of fluorescent control [5] 0.0508% [at 18.6 µM] | fluorescence, % of fluorescein control [6] 0.0311% [at 18.6 µM] | fluorescence, % of fluorescent control [7] -0.0004% [at 18.6 µM]

CC(C)c1ccc(C(=O)N=C(N)N)cc1S(C)(=O)=O
inactive: outcome [1] | Potency [2] | outcome [3] | outcome [4] | outcome [8] | Potency [5] | outcome [6] | Potency [7] | Potency [9] | Potency [10]

CCCCCCCCCCCCCOS(=O)(=O)O
inactive: outcome [1] | Potency [2] | outcome [3] | outcome [4] | Potency [5] | outcome [6] | Potency [7]

CC1=C2[C@@H]([C@H](C)CC[C@H]2/C=C(\C)C(=O)O)[C@H](O)C1
inactive: outcome [1] | Potency [2] | outcome [3] | outcome [4] | outcome [8] | Potency [5] | outcome [6] | Potency [7] | Potency [9] | Potency [10]

CC(CCc1ccc(O)cc1)NCCc1ccc(O)c(O)c1 (configuration not stated)
inactive: outcome [1] | Potency [2] | outcome [3] | outcome [4] | Potency [5] | outcome [6] | Potency [7] | Potency [9] | Potency [10]

O=C(O)CO
inactive: outcome [1] | Potency [2] | outcome [3] | outcome [4] | Potency [5] | outcome [6] | Potency [7]

BrC(Br)C(Br)Br
inactive: outcome [1] | Potency [2] | outcome [3] | outcome [4] | outcome [8] | Potency [5] | outcome [6] | Potency [7] | Potency [9] | Potency [10]

C1=CCC2CC=CC2C1 (configuration not stated)
inactive: outcome [1] | Potency [2] | outcome [3] | outcome [4] | outcome [8] | Potency [5] | outcome [6] | Potency [7] | Potency [9] | Potency [10]

CC(C)c1ccc(C#N)cc1
inactive: outcome [1] | Potency [2] | outcome [3] | outcome [4] | outcome [8] | Potency [5] | outcome [6] | Potency [7] | Potency [9] | Potency [10]

CC(C)(C(=O)c1cccnc1)c1cccnc1
inactive: fluorescence, % of fluorescein [1] 0.0635% [at 18.6 µM] | fluorescence, % of fluorescent control [2] -0.108% [at 18.6 µM] | activity change [3] 0.0185% [at 18.6 µM] | fluorescence, % of fluorescent control [4] 0.0451% [at 18.6 µM] | fluorescence, % of Rose Bengal [8] 0.0034% [at 18.6 µM] | fluorescence, % of fluorescent control [5] -0.0441% [at 18.6 µM] | fluorescence, % of fluorescein control [6] 0.0796% [at 18.6 µM] | fluorescence, % of fluorescent control [7] -0.0372% [at 18.6 µM] | Potency [9] | Potency [10]

O=CNNC=O
inactive: outcome [1] | Potency [2] | outcome [3] | outcome [4] | outcome [8] | Potency [5] | outcome [6] | Potency [7] | Potency [9] | Potency [10]

CSCC[C@H](NC(=O)[C@H](Cc1c[nH]c2ccccc12)NC(=O)CCNC(=O)OC(C)(C)C)C(=O)N[C@@H](CC(=O)O)C(=O)N[C@@H](Cc1ccccc1)C(N)=O
inactive: outcome [1] | Potency [2] | outcome [3] | outcome [4] | outcome [8] | Potency [5] | outcome [6] | Potency [7] | Potency [9] | Potency [10]

CCOC(=O)C(C)O (configuration not stated)
inactive: outcome [1] | Potency [2] | outcome [3] | outcome [4] | outcome [8] | Potency [5] | outcome [6] | Potency [7] | Potency [9] | Potency [10]

O=c1[nH]c2cc(C(F)(F)F)c(N3CCOCC3)cc2n(CP(=O)(O)O)c1=O
inactive: outcome [1] | Potency [2] | outcome [3] | outcome [4] | outcome [8] | Potency [5] | outcome [6] | Potency [7] | Potency [9] | Potency [10]

COc1ccc(-c2cc(=S)ss2)cc1
inactive: outcome [1] | Potency [2] | outcome [3] | outcome [4] | Potency [5] | outcome [6] | Potency [7] | Potency [9]

CCC1CCC(CCC(=O)O)C1 (configuration not stated)
inactive: outcome [1] | Potency [2] | outcome [3] | outcome [4] | Potency [5] | outcome [6] | Potency [7] | Potency [9]

Cc1ccc2c(c1[N+](=O)[O-])C(=O)c1ccccc1C2=O
inactive: outcome [1] | Potency [2] | outcome [3] | outcome [8] | Potency [5] | outcome [6] | Potency [7]

O=C(c1ccccc1)c1ccc(O)cc1
inactive: outcome [1] | Potency [2] | outcome [3] | outcome [4] | Potency [5] | outcome [6] | Potency [7] | Potency [9] | Potency [10]

O=C(O)CCCc1c[nH]c2ccccc12
inactive: outcome [1] | Potency [2] | outcome [3] | outcome [8] | Potency [5] | outcome [6] | Potency [7] | Potency [9] | Potency [10]

CC(C)COC(=O)COc1cc(Cl)c(Cl)cc1Cl
inactive: outcome [1] | Potency [2] | outcome [3] | outcome [8] | Potency [5] | outcome [6] | Potency [7] | Potency [9]

CCCCCCOC(=O)CCCCC
inactive: outcome [1] | Potency [2] | outcome [3] | outcome [4] | Potency [5] | outcome [6] | Potency [7] | Potency [9] | Potency [10]

CC(=O)NCCO
inactive: outcome [1] | Potency [2] | outcome [3] | outcome [8] | Potency [5] | outcome [6] | Potency [7] | Potency [9] | Potency [10]

NC(=O)c1ccccc1[N+](=O)[O-]
inactive: outcome [1] | Potency [2] | outcome [3] | outcome [8] | Potency [5] | outcome [6] | Potency [7]

CCCCC(CC)COS(=O)(=O)O (configuration not stated)
inactive: outcome [1] | Potency [2] | outcome [3] | outcome [8] | Potency [5] | outcome [6] | Potency [7]

CCCCCCCCCCCCCOC(=O)CCSCCC(=O)OCCCCCCCCCCCCC
inactive: fluorescence, % of fluorescein [1] -0.0169% [at 18.6 µM] | fluorescence, % of fluorescent control [2] -0.0348% [at 18.6 µM] | activity change [3] 0.0335% [at 18.6 µM] | fluorescence, % of Rose Bengal [8] -0.0106% [at 18.6 µM] | fluorescence, % of fluorescent control [5] -0.0714% [at 18.6 µM] | fluorescence, % of fluorescein control [6] -0.0124% [at 18.6 µM] | fluorescence, % of fluorescent control [7] -0.106% [at 18.6 µM]

Cc1ccc(Cl)cc1N
inactive: outcome [1] | Potency [2] | outcome [3] | outcome [8] | Potency [5] | outcome [6] | Potency [7] | Potency [9] | Potency [10]
